Screens from PubChem BioAssay.
An excerpt weighted towards active compounds, which were near 2.2% of everything screened.
ADAM17 inh – ADAM17 inhibition, QFRET primary screen | recombinant ADAM17, EDANS/DABCYL FRET peptide cleavage | inhibition, % at 6.95 µM | hit rate 0.83% among 370,000;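 active = inhibition above the mean of compounds lying between control limits plus 3 SD, set per campaign, cut at about 8.5% in these data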;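 also: 0% = DMSO-only wells as the low control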
NPR1 activator – GC-A (human) enzyme activation. activation, % at 10 µM. HEK293 GC-A cells, cGMP TR-FRET, EC30 ANP; 0% at EC30 ANP, 100% saturating ANP. AID 1671463. P16066. hit rate 0.14% among 370,000; in the data active = activation above about 40%
ADAM10 inh – inhibits human ADAM10 | O14672 | recombinant ADAM10, EDANS/DABCYL FRET peptide cleavage, 3 h | inhibition, % at 7 µM | hit rate 0.62% among 370,000 | AID 720582;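 active = inhibition above a per-campaign cutoff equal to the mean of compounds falling between control-based bounds plus 3 SD, cut at about 20% in these data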;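 also: 0% = DMSO wells while the 100% control is not disclosed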
Target sequence (O14672 214-748 limits assumed): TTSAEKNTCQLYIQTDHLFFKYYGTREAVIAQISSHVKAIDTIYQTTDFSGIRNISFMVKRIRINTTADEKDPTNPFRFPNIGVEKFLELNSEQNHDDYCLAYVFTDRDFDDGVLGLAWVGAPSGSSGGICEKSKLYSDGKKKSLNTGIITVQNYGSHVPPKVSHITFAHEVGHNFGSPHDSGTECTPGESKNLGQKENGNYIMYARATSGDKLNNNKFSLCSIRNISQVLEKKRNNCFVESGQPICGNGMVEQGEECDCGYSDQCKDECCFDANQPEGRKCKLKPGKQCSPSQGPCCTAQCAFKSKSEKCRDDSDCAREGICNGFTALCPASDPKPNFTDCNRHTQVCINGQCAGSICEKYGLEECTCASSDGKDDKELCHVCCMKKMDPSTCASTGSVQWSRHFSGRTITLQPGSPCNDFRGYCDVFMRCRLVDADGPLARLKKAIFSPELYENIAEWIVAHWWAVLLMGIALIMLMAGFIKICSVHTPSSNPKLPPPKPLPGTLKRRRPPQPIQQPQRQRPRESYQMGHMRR
KLK7 zymogen act – proKLK7 (human) activation, primary screen | P49862 | purified proKLK7, EDANS-DABCYL substrate fluorescence; 100% is mature enzyme control, 0% vehicle | activation, % at 7 µM | hit rate 0.9% among 370,000 | AID 652039;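 active = activation above the mean of all tested compounds plus 3 SD, computed per campaign excluding outliers beyond control limits, cut at about 13% in these data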
NPR2 activator – GC-B (human) receptor activation; P20594; HEK293-GC-B cells, CNP EC30, cGMP TR-FRET; 0% at EC30 CNP, 100% saturating CNP; activation, % at 10 µM; hit rate 0.11% among 370,000; AID 1920062;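 active = activation at 10 µM reaching about 35% in either raw or pattern-adjusted values, limit read from the data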
proKLK7 act conf – confirmation of human kallikrein-7 zymogen activators. activation, % at 7 µM. shares compounds with KLK7 zymogen act. hit rate 68% among 3,200. purified proKLK7, EDANS-DABCYL substrate fluorescence; scaled: vehicle 0, mature enzyme 100;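 active = activation, as change over the incubation, above the mean of all tested compounds plus 3 SD, cut at about 13% in these data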
EDANS interfere – counter-screen for kallikrein-7 activators: EDANS-DABCYL optical interference | shares compounds with KLK7 zymogen act | EDANS-DABCYL substrate fluorescence interference, no enzyme, 4 h; solvent 0%, active enzyme control 100% | activation, % at 7 µM | hit rate 80% among 3,200;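 active = activation above the all-compound mean plus 3 SD, ignoring values outside control-based bounds, cut at about 4.8% in these data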;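 also: value is the 4 h activation minus the activation read at time zero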
EDANS interf – optically interferes with EDANS-DABCYL fluorescence, kallikrein-7 activator counter-screen; EDANS-DABCYL peptide fluorescence interference, no enzyme; EC50, µM; hit rate 20% among 250; shares compounds with KLK7 zymogen act;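 active = compounds that raise the fluorescence signal in this interference counterscreen, with EC50 at or below 10 µM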;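 also: intact quenched peptide substrate alone read at 355 nm excitation and 520 nm emission; signal is fluorescence gain from T0 to T4 after four hours at room temperature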
* = called active by the depositor; i = inactive; / = not tested or not shown.

SMILES | ADAM17 inh | NPR1 activator | ADAM10 inh | KLK7 zymogen act | NPR2 activator | proKLK7 act conf | EDANS interfere | others
COc1ccc(-c2c(C)oc3c(CN4CCN(C)CC4)c(O)ccc3c2=O)cc1 | i | 3 | i | 59* | 1 | 40* | 50*
Cc1ccc(CN2CCSc3ccc(C(=O)NCc4cccnc4)cc32)cc1 | i | 8 | i | -35 | 5 | / | /
CCOC(=O)Nc1c2ccccc2nc2ccccc12 | -463 | 4 | i | 14* | -8 | 38* | 43*
CNC(=S)NNC(=O)c1sc2cc(C(F)(F)F)cnc2c1-c1cccnc1 | -140 | 6 | -417 | 14* | -2 | 16* | 22*
O=S1(=O)c2ccc(Br)cc2OC[C@H](Cc2ccccc2)N1Cc1cn(Cc2ccc(Cl)cc2)nn1 | -4 | 2 | -6 | 0 | 1 | / | /
C=CC[C@H]1c2ccccc2[C@H]2N3N=Cc4ccccc4[C@H]3[C@H](CCCC)C(=O)N2N1C(=O)NCc1ccccc1 | -1 | -2 | -5 | 1 | -2 | / | /
OCCN1CCCC12CCC(c1ccccc1)CC2 (configuration not stated) | 0 | 5 | 0 | 0 | -3 | / | /
CN(C(=O)c1cccnc1)c1nnc(-c2cccnc2)s1 | -8 | 1 | -12 | 1 | 5 | / | /
COc1ccc(/C=C2\CC3(OC(=O)C4CCCC4)CCCN2C3)cc1 (configuration not stated) | 1 | -5 | -9 | 1 | -4 | / | /
CCN(CC)C(=O)CC[C@@H]1CC[C@]2(CCCN(C(=O)c3ccno3)C2)O1 | -3 | 2 | -4 | 0 | -4 | / | /
N#Cc1c(N)n(-c2cccc(O)c2)c2nc3ccccc3nc12 | i | 1 | i | 117* | 1 | 42* | 47*
Cc1ccc2nc(N3CCN(C(=O)CCC(=O)O)CC3)nc(-c3ccccc3)c2c1 | -170 | 7 | -487 | 27* | 11 | -40 | -57
COCCn1nnnc1C(c1cc2cccc(C)c2[nH]c1=O)N1CCN(c2ccccc2F)CC1 (configuration not stated) | -12 | 22 | -49 | 20* | 1 | 17* | 17*
COc1ccc(CC(=O)Nc2ccc(C)cc2S(=O)(=O)N2CCOCC2)cc1OC | -2 | -2 | -2 | 0 | 2 | / | /
CCOC(=O)C1CCN(C(=O)Nc2ccc3nc(C)c(C)nc3c2)CC1 | -478 | 1 | i | 23* | 0 | 46* | 53*
Cn1c(=O)c2cc(NC(=O)NCc3ccc(F)cc3)ccc2n1C | i | 2 | i | 39* | -3 | 31* | 36*
CCOC(=O)[C@@]12CN(C(=O)OC(C)(C)C)CC=C1N(Cc1ccc(OC)cc1)C(=O)[C@H]2CC(=O)N1CCSCC1 | 0 | -2 | 2 | 0 | 9 | / | /
N#Cc1ccc(Cn2ccc3ccc(-c4ccc5ccn(C(=O)c6ccccc6)c5c4)cc32)cc1 | -6 | -2 | -24 | -2 | 0 | / | /
Cc1cc(C)c(C#N)c(SCC(=O)CC(=O)OC(C)C)n1 | -32 | -1 | -135 | 45* | 1 | 72* | 69*
CC[C@H](C(=O)Nc1ccccc1N1CCCC1)c1ccccc1 | -1 | -4 | 5 | 0 | -14 | / | /
COC(=O)C(C)Oc1cc(OC(C)C(=O)OC)c2c(C)c(Cl)c(=O)oc2c1 (configuration not stated) | i | 22 | i | 65* | 4 | -40 | 29*
COc1cc2sc3cc(NCC[C@@H]4CCCN4C)ccc3c(=O)c2cc1OC | -284 | 0 | i | 21* | -4 | -68 | -65
CC(=O)Nc1ccc2[nH]c(C)cc(=O)c2c1 | -20 | 4 | -69 | 0 | 3 | / | /
Cc1sc2nc3ccc(NCc4ccco4)nn3c(=O)c2c1C | -50 | 7 | -127 | 17* | 0 | 74* | 70*
CCOC(=O)CSc1nc(N)c(C#N)c(-c2ccc(OCC)cc2)c1C#N | -8 | 9 | -18 | 13* | 1 | -53 | -64
SMILES | ADAM17 inh | NPR1 activator | ADAM10 inh | KLK7 zymogen act | NPR2 activator | proKLK7 act conf | EDANS interfere | others
COc1ccc(S(=O)(=O)N(C)C[C@@H]2Oc3c(NC(=O)Nc4ccccc4)cccc3C(=O)N([C@@H](C)CO)C[C@H]2C)cc1 | -2 | 3 | -3 | / | 0 | / | /
COc1ccc(-c2ncccc2OC(=O)C23CC4CC(CC(C4)C2)C3)cc1OC | -138 | -5 | i | 18* | -1 | 12 | 8.2*
C=CCn1c(C(C)C)nc2ccccc21 | -4 | 0 | -3 | 0 | 6 | / | /
Cc1ccc(C(C(=O)NC(C)(C)C)N(CC2CCCO2)C(=O)c2csnn2)cc1 (configuration not stated) | -1 | -8 | -2 | 1 | 0 | / | /
Cc1cc(C)c2c(N)c(C(=O)NN3CC(=O)N(c4cccc(Cl)c4)CC3=O)sc2n1 | -48 | 8 | -141 | 13* | 5 | 5 | -3
O=C(c1cccc(Cl)c1)N1CCN(c2ccnc3cc(Cl)ccc23)CC1 | -2 | -10 | 2 | / | -15 | / | /
C[C@@H](NC(=O)C[C@H]1CC[C@H]2[C@@H](COc3ccc(NC(=O)Nc4ccccc4)cc3C(=O)N2C)O1)c1ccccc1 | -9 | 4 | 1 | 0 | 4 | / | /
CCOC(=O)c1cc(C(=O)OCC)c2ccccn2c1=O | i | 6 | i | 55* | -8 | 57* | 68*
CN1CCN(C(=O)c2cc3nc(-c4ccco4)cc(C(F)(F)F)n3n2)CC1 | -146 | 5 | -440 | 30* | 5 | 17* | 11* | EDANS interf=>70
CC(=O)Nc1c(-c2ccc(C)cc2)nc2ncccn12 | -306 | 3 | i | 10 | 4 | / | /
CCC(C(=O)Nc1ccccc1N1CCCC1)c1cccc(OC)c1 (configuration not stated) | 1 | -11 | 1 | 0 | -6 | / | /
CCC(SC1=N/C(=C/c2ccccc2OC)C(=O)N1c1ccccc1)C(=O)Nc1cc(C)on1 (configuration not stated) | 4 | 2 | 12 | 39* | 8 | -9 | -6
